Assay outcomes (PubChem BioAssay)
In the library only some 1.6% were active in any assay of this set; here they are far more common.
KCNQ2 inh – KCNQ2 (rat) channel inhibition. O88943. CHO-K1 KCNQ2, FluxOR thallium flux, 20 min; hits give low values. B-score at 10 µM. 1.1% of 310,000 active. AID 2156;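 active = fluorescence ratio B-score at most minus 3 library SDs, with starting brightness B-score within 2 library SDs, cut at about -5.5 in these data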
Target sequence (O88943 whole entry, looked up): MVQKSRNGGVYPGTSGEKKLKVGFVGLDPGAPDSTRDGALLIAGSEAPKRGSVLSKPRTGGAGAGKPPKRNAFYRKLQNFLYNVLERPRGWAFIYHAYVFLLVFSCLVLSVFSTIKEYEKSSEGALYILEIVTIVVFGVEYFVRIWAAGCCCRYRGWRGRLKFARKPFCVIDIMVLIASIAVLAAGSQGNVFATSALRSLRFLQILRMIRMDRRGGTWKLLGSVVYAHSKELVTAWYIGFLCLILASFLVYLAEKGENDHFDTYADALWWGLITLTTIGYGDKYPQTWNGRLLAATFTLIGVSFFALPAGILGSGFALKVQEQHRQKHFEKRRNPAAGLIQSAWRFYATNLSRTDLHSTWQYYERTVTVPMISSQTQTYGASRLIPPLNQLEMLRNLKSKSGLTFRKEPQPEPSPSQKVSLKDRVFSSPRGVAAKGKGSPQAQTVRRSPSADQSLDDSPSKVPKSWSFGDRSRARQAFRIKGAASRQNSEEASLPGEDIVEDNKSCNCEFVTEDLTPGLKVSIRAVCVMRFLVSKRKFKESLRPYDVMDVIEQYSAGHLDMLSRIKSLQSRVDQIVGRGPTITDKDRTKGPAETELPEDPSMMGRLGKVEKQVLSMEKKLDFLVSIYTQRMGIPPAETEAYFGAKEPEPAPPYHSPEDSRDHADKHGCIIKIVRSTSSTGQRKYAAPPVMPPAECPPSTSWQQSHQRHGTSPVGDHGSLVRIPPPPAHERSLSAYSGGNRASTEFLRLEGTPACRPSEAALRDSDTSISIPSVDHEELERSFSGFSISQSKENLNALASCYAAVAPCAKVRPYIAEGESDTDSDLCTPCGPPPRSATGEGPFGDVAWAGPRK
KCNQ2 pot – enhances the rat KCNQ2 potassium channel. B-score at 10 µM. CHO-K1 KCNQ2, FluxOR thallium flux fluorescence; hits give high values. AID 2239. 0.54% of 310,000 active;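 active = fluorescence ratio B-score at least 3 SD of library B-scores, with initial fluorescence B-score within 3 of them, cut at about 5.3 in these data; same plate scores as AID 2156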;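 note: B-score of peak minus minimum over baseline fluorescence ratio after K+ and Tl+ stimulus; positive B-score means potentiation of KCNQ2 with more thallium influx and brighter signal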
* hit, by the source's call; i = inactive; / = no result shown.

SMILES	KCNQ2 inh	KCNQ2 pot
CC(C)c1ccc(NC(=S)NC2CCCCCC2)cc1	i	/
Oc1c(Cl)cc(Cl)cc1CNc1nc2ccccc2[nH]1	-6.2*	-6.2
Cc1ccc(C(=O)O)cc1N1C(=O)c2cccc3c([N+](=O)[O-])ccc(c23)C1=O	i	/
O=C(O)c1cccc(N/N=C/c2cc(Br)cc(Br)c2O)c1	i	5.8*
O=C(Nc1ccc(C(=O)OC2CCCCC2)cc1)c1ccncc1	i	/
O=C(/C=C/c1ccc(Cl)c(C(F)(F)F)c1)N1CCN(c2ccccn2)CC1	i	/
Cc1nc2nc(NC(=O)c3ccco3)nn2c(C)c1Cl	i	1.3
CC(=O)N1CCN(C(=O)c2cc(=O)c3ccccc3o2)CC1	i	/
CCc1ccc(C(C(=O)NCc2ccc(OC)cc2)N(CCOC)C(=O)Cc2cccs2)cc1 (configuration not stated)	i	/
COc1ccc(C(=O)Nn2c(C)nc3ccccc3c2=O)cc1OC	i	/
NC1=NC[C@H](Cc2ccc(O)cc2)N1CCCCC1CCCCC1	i	0.01
COC(=O)CC(NC(=O)c1cccs1)c1ccc(OC)c(OC)c1 (configuration not stated)	i	1.2
Oc1ccc2ccccc2c1CNc1ccc(Br)cc1	i	/
Cc1ccc(-n2nnnc2SCC(=O)N2CCCCC2)cc1	i	/
Cc1cc(Br)ccc1OCC(=O)NNC(=O)Cc1ccccc1	i	0.69
CCS(=O)(=O)N1CCCC(C(=O)NCc2cccc(OC)c2)C1 (configuration not stated)	i	0.58
O=C(NC1CCCCC1)c1ccc2[nH]c(=O)c(=O)[nH]c2c1	i	1.2
O=c1c(-c2cccc([N+](=O)[O-])c2)[n+]([O-])c2ccccc2n1O	i	1.2
O=C(NCCCN1CCOCC1)c1ccccc1N1C(=O)[C@@H]2Cc3c([nH]c4ccccc34)C(c3ccc(F)cc3)N2C1=O (some centres not stated)	-7.1*	-7.1
COc1ccc(NC2CCCN(C(=O)c3ccccc3N3CCOCC3)C2)cc1OC (configuration not stated)	i	1.3
COc1ccc(/C=N/OCC(=O)Nn2c(C)nc3ccccc3c2=O)cc1	i	1.4
Cc1ccc2oc(C(=O)N3CCC(O)(c4ccccc4)CC3)c(C)c2c1	i	0.49
Cc1ccc(S(=O)(=O)NCc2ccccc2C)cc1	i	/
COC1=CC(=O)C(O)=C(CCCCCCC/C=C/CCCCCCCC2=C(O)C(=O)C=C(OC)C2=O)C1=O	-6.6*	-6.6
CN(C)C(=O)c1cnc(-c2ccccc2)nc1-c1ccccc1	i	1.1
SMILES	KCNQ2 inh	KCNQ2 pot
CCOC(=O)c1c(-c2ccccc2)csc1NC(=O)CCN1C(=O)c2ccccc2C1=O	i	/
COC(=O)c1ccc(C(=O)OC)c(NC(=O)COC(=O)C2CCC(C(C)(C)C)CC2)c1 (configuration not stated)	-5.9*	-5.9
O=C1CN(c2nc(-c3cccnc3)nc3sc4c(c23)CCCC4)CCN1	-5.7*	-5.7
O=C(Nc1ccc(S(=O)(=O)N2CCOCC2)cc1)c1ccccc1Br	i	1.2
Cc1oc2ccc(NS(=O)(=O)c3ccc(C(C)(C)C)cc3)cc2c1C(=O)Nc1ccccc1	-6*	-6
CN(C)CCN(C(=O)c1ccc2ccccc2c1)c1nc2c(F)cccc2s1	i	/
Cn1c(=NC(=O)CCS(=O)(=O)c2ccccc2)sc2cc(F)ccc21	i	/
CCN(CC(=O)NCc1ccc(Cl)cc1)C(=O)c1ccc(C#N)cc1	i	/
CCc1ccc(-c2cn(-c3nc(C)cc(C)n3)c(=N)o2)cc1	-6.4*	-6.4
COc1ccc(C2(C(=O)NCc3ccccc3Cl)CCOCC2)cc1OC	i	0.8
Cc1cc(C)cc(NC(=O)c2cccn2-c2ncc(C(F)(F)F)cc2Cl)c1	-7.2*	-7.2
NC(=O)N/N=C/c1coc2ccc3ccccc3c2c1=O	i	1.3
O=C(Nc1ccccc1)N1CCc2ccccc21	i	/
COc1ccc2ccc3c(c2c1)N=CC1(O3)N(C)c2ccccc2C1(C)C (configuration not stated)	-8.2*	-8.2
O=C1NC[C@H](c2ccccc2)N(CCc2cccc(F)c2)C1=O	i	/
NC(N)=N/N=C/c1ccc(OCc2ccccc2Cl)cc1	-6.2*	-6.2
O=C1/C(=C\c2ccc3ccccc3c2)CCCc2ccccc21	-6.5*	-6.5
COc1ccc(C(C)NC(=S)NCc2ccc(F)cc2)cc1 (configuration not stated)	i	1.2
CCn1nc(C)c(CN2CCC(Oc3ccc(C(=O)N4CCCC4)cc3)CC2)c1C	i	/
COc1ccccc1N1CCN(Cc2cc(=O)c(OCC(=O)NC3CCCC3)co2)CC1	i	1.4
CCN(CC(=O)Nc1ccc(NC(C)=O)cc1)C(=O)c1cccc(S(=O)(=O)N2CCCC2)c1	i	/
COc1ccc(OCCCC(=O)Nc2nccs2)cc1	i	/
O=C(O)c1ccc(CN2C(=O)c3cccc4c([N+](=O)[O-])ccc(c34)C2=O)cc1	-8.6*	-8.6
CC1(c2nnc(-c3cccc(Cl)c3)o2)CC(c2c(Cl)cccc2Cl)=NO1 (configuration not stated)	-5.6*	-5.6
Cc1cccc(NC(=O)NCc2cccnc2)c1C	i	/
SMILES	KCNQ2 inh	KCNQ2 pot
COc1ccccc1NS(=O)(=O)c1ccc(C)c(NS(=O)(=O)c2cc(C(=O)O)cc(C)c2C)c1	i	1.2
COc1ccc(CC(=O)N(C)Cc2cccc(OC)c2OC)cc1S(=O)(=O)N1CCOCC1	i	/
COc1ccc(N2CCN(C3CCCN(Cc4cccc(OC)c4)C3)CC2)cc1 (configuration not stated)	i	0.31
Cc1cc2cc(C(c3nnnn3C3CCCC3)N(Cc3cccnc3)Cc3ccco3)c(=O)[nH]c2cc1C (configuration not stated)	-6*	-6
O=C(Nc1ccon1)Nc1cccc(Cl)c1Cl	i	2.2
COP(=O)(OC)c1nc(-c2cccc3ccccc23)oc1N1CCCCC1	i	/
Cc1[nH]ncc1-c1ccccc1Cl	i	/
CC1CN(C(=O)CCC(=O)NCc2ccccc2Cl)c2ccccc2S1 (configuration not stated)	-7.4*	-7.4
O=C1CN(C(=O)/C=C/c2ccc(Br)cc2)CCN1	i	/
Cc1ccc(C(=O)NC(C)c2ccc3c(c2)OCO3)s1 (configuration not stated)	i	3.1
CC(C)c1ccc(-c2cc(C(=O)N3CCOCC3)c3cc(Br)ccc3n2)cc1	-6*	-6
Cc1ccc(/C=C/C(=O)c2ccc(C)cc2)cc1	i	/
COc1cccc(NC(=O)[C@H](CC(C)C)NC(=O)N2CCn3c2nc2ccccc23)c1	i	/
COc1ccc(C(=O)NC2CCCc3c2cnn3-c2cccc(C)c2C)o1 (configuration not stated)	i	/
Cc1ccccc1Nc1nc(N)nc(COC(=O)C2CCCCC2)n1	i	7.7*
Cc1ccc(C(C)C)c(OCC(=O)NC(=S)Nc2ccccc2N2CCOCC2)c1	-6.5*	-6.5
CCN(CC)CCOc1ccc(/C(=C(\Cl)c2ccccc2)c2ccccc2)cc1	-7.6*	-7.6
O=C(/C=C/c1ccccc1)N1CCN(c2ccc([N+](=O)[O-])c(N3CCOCC3)c2)CC1	-6.4*	-6.4
